Measured values: PubChem BioAssay (NCI)
Compounds without any hit were thinned out: in the full panel of roughly 79,000, 15% have a hit. Values without a mark were called inactive. The source made the active and inactive calls. Rule as the data show it: active = growth inhibition above about 70%; inactive = the rest.

Test: NCI Yeast Anticancer Drug Screen. Data for the sgs1 strain (AID 173);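 also: 0% = growth of vehicle-only control cultures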
Settings: S. cerevisiae sgs1 mutant, at 100.0 µM, hits give high values
Procedure, shortened: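 Strain with an altered DNA repair or cell cycle pathway exposed to compound. Growth then measured. Value = inhibition versus vehicle control.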
`S=C(S)NN1CCOCC1` showed a growth inhibition of 50%.
For `COC(=O)C1=C(C)NC(C)=C(C(=O)OCCCN2CCC(c3ccccc3)(c3ccccc3)CC2)C1c1cccc([N+](=O)[O-])c1` (configuration not stated), the growth inhibition was 91% (active).
`c1ccc2c(c1)Oc1cccc3cccc-2c13` gave a growth inhibition of 60%.
With `CN(C)CCOc1ccc2c(c1)C/C(=C/c1ncc([N+](=O)[O-])n1C)C2=O` the growth inhibition was 81% (active).
`Clc1ccccc1C1OC1c1ccccc1Cl` (configuration not stated) gave a growth inhibition of 18%.
With `O=[N+]([O-])c1cc(CCl)ccc1CCl` the growth inhibition was 98% (active).
With `O=C1C=CC(=O)c2c(O)c(Nc3ccc(OC(F)(F)F)cc3)c(Cl)c(O)c21` the growth inhibition was 96% (active).
In the case of `S=c1[nH]nc(Nc2ccc(Cl)cc2)s1`, the growth inhibition is reported as 91% (active).
With `Cn1ccnc1Oc1ccc(Cl)cc1` the growth inhibition was 98% (active).
`O=C1c2ccccc2-c2nc3ccccc3nc21` showed a growth inhibition of 36%.
With `CCCCCCCCCCCCCCCCCCNC` the growth inhibition was 87% (active).
In the case of `Oc1ccc(NCn2c(=S)sc3ccccc32)cc1`, the growth inhibition is reported as 96% (active).
For `O=C1C2CC[C@@H]3C(=O)C(Cl)(Cl)[C@@H]3CCC2C1(Cl)Cl` (some centres not stated), the growth inhibition was 53%.
`CC[n+]1ccc2c(C)c3[nH]c4ccc(O)cc4c3c(C)c2c1` showed a growth inhibition of 46%.
`Cc1ccc(-n2cc(-c3ccc(Cl)cc3)c(C#N)c2N)cc1` gave a growth inhibition of 16%.
In the case of `CC(=O)[O][Bi]([c]1ccccc1)[c]1ccccc1`, the growth inhibition is reported as 95% (active).
In the case of `CC1=C(SCCO)C(=O)c2ccccc2C1=O`, the growth inhibition is reported as 35%.
Compound `C/C(=N\O)C1CC2C=C(C#N)C1N(Cc1ccccc1)C2` (configuration not stated) has a growth inhibition of 17%.
With `Nc1nc(-c2cccnc2)cc(-c2cc(-c3cccnc3)nc(N)n2)n1` the growth inhibition was -7%.
With `CC(C)=CC(=O)O[C@@H]1CC(C)(C)CC2C3=CCC4[C@]56CC[C@](O)(OC5)C(C)(C)C6CC[C@@]4(C)C3(C)CC[C@]21C(=O)O` (some centres not stated) the growth inhibition was 95% (active).
Compound `CCC(C)COC(=O)c1ccc(N=Cc2ccc(C=Nc3ccc(C(=O)OCC(C)CC)cc3)cc2)cc1` (configuration not stated) has a growth inhibition of 11%.
With `Oc1cccc2c(Cl)ccnc12` the growth inhibition was 98% (active).
In the case of `O=C(O)c1cccc(-c2c3ccc(=O)cc-3oc3cc(O)ccc23)c1`, the growth inhibition is reported as 92% (active).
For `CN(CCc1ccccn1)c1ccc2c(c1)Cc1ccccc1-2`, the growth inhibition was 88% (active).
`Cc1cc(S(=O)(=O)/N=C(/NN)NNc2cccc(C(F)(F)F)n2)c(S)cc1Cl` showed a growth inhibition of 25%.
For `Nc1ccccc1CC(O)C(=O)O` (configuration not stated), the growth inhibition was 95% (active).
With `O=C(O)C1CCCCC1c1c2ccc(=O)c(O)c-2oc2c(O)c(O)ccc12` (configuration not stated) the growth inhibition was 74% (active).
Work on `Cc1ccc2ccc(O)cc2c1` yielded a growth inhibition of 32%.
In the case of `COC(=O)c1ccc(NCC2=CC(=O)C=CC2=O)cc1O`, the growth inhibition is reported as 91% (active).
With `C(CCSC1=NCCN1)CSC1=NCCN1` (tested in a mixture with another compound) the growth inhibition was 99% (active).
With `N#Cc1c(N)[nH]c2ccc(Sc3ccccc3)cc12` the growth inhibition was 97% (active).
In the case of `CCNc1nnc(CSc2nc(-c3ccccc3)c(-c3ccccc3)[nH]2)s1`, the growth inhibition is reported as 80% (active).
Work on `CC[C@@]1(O)C(=O)OCc2c1cc1n(c2=O)Cc2cc3c(N)cccc3nc2-1` yielded a growth inhibition of 8%.

Test: NCI Yeast Anticancer Drug Screen. Data for the mlh1 rad18 strain (AID 175)
Settings: S. cerevisiae mlh1 rad18 strain growth inhibition; at 5.0 µM (retest, dose inferred, filed as 0.5); hits give high values
Procedure, shortened: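 A repair-deficient yeast strain is exposed to test compound, and growth is scored relative to vehicle-treated controls.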
With `S=C(S)NN1CCOCC1` the growth inhibition was 94% (active).
Compound `COc1cc2c3c(cccc3c1)C(=O)N(CCN(C)C)C2=O` has a growth inhibition of 42%.
For `COC(=O)C1=C(C)NC(C)=C(C(=O)OCCCN2CCC(c3ccccc3)(c3ccccc3)CC2)C1c1cccc([N+](=O)[O-])c1` (configuration not stated), the growth inhibition was 74% (active).
With `c1ccc2c(c1)Oc1cccc3cccc-2c13` the growth inhibition was 100% (active).
In the case of `CN(C)CCOc1ccc2c(c1)C/C(=C/c1ncc([N+](=O)[O-])n1C)C2=O`, the growth inhibition is reported as 53%.
In the case of `Cc1ccc(CCC2=CCCc3c2ccc2ccccc32)cc1`, the growth inhibition is reported as 38%.
For `CNC(=O)OCc1c(COC(=O)NC)c(-c2ccc(Cl)c(Cl)c2)n2c1CCC2`, the growth inhibition was 5%.
`Clc1ccccc1C1OC1c1ccccc1Cl` (configuration not stated) gave a growth inhibition of 57%.
`O=[N+]([O-])c1cc(CCl)ccc1CCl` gave a growth inhibition of 38%.
`O=C1C=CC(=O)c2c(O)c(Nc3ccc(OC(F)(F)F)cc3)c(Cl)c(O)c21` showed a growth inhibition of 13%.
`S=c1[nH]nc(Nc2ccc(Cl)cc2)s1` gave a growth inhibition of -149%.
With `Cn1ccnc1Oc1ccc(Cl)cc1` the growth inhibition was -131%.
With `BrCc1cccc2ccc3cccc(CBr)c3c12` the growth inhibition was -1%.
In the case of `O=C1c2ccccc2-c2nc3ccccc3nc21`, the growth inhibition is reported as 84% (active).
`CCCCCCCCCCCCCCCCCCNC` showed a growth inhibition of 41%.
`Oc1ccc(NCn2c(=S)sc3ccccc32)cc1` showed a growth inhibition of 51%.
For `O=C1C2CC[C@@H]3C(=O)C(Cl)(Cl)[C@@H]3CCC2C1(Cl)Cl` (some centres not stated), the growth inhibition was 31%.
In the case of `CC[n+]1ccc2c(C)c3[nH]c4ccc(O)cc4c3c(C)c2c1`, the growth inhibition is reported as 5%.
`Cc1ccc(-n2cc(-c3ccc(Cl)cc3)c(C#N)c2N)cc1` showed a growth inhibition of -15%.
`CC(=O)[O][Bi]([c]1ccccc1)[c]1ccccc1` gave a growth inhibition of 42%.
`CC1=C(SCCO)C(=O)c2ccccc2C1=O` gave a growth inhibition of -29%.
With `C/C(=N\O)C1CC2C=C(C#N)C1N(Cc1ccccc1)C2` (configuration not stated) the growth inhibition was 0%.
`CC(Br)C(=O)c1ccc2cc(Br)c3ccccc3c2c1` (configuration not stated) gave a growth inhibition of 9%.
`Nc1nc(-c2cccnc2)cc(-c2cc(-c3cccnc3)nc(N)n2)n1` gave a growth inhibition of -15%.
With `CC(C)=CC(=O)O[C@@H]1CC(C)(C)CC2C3=CCC4[C@]56CC[C@](O)(OC5)C(C)(C)C6CC[C@@]4(C)C3(C)CC[C@]21C(=O)O` (some centres not stated) the growth inhibition was -11%.
For `CCC(C)COC(=O)c1ccc(N=Cc2ccc(C=Nc3ccc(C(=O)OCC(C)CC)cc3)cc2)cc1` (configuration not stated), the growth inhibition was 50%.
In the case of `Oc1cccc2c(Cl)ccnc12`, the growth inhibition is reported as 100% (active).
In the case of `O=C(O)c1cccc(-c2c3ccc(=O)cc-3oc3cc(O)ccc23)c1`, the growth inhibition is reported as 94% (active).
`CN(CCc1ccccn1)c1ccc2c(c1)Cc1ccccc1-2` showed a growth inhibition of 20%.
`Cc1cc(S(=O)(=O)/N=C(/NN)NNc2cccc(C(F)(F)F)n2)c(S)cc1Cl` gave a growth inhibition of 21%.
For `O=C1C2C(C(=O)N1c1ccc(OCc3ccccc3)cc1)C1c3ccccc3C2C2CCCCN21` (configuration not stated), the growth inhibition was -6%.
Compound `Nc1ccccc1CC(O)C(=O)O` (configuration not stated) has a growth inhibition of 0%.
`O=C(O)C1CCCCC1c1c2ccc(=O)c(O)c-2oc2c(O)c(O)ccc12` (configuration not stated) showed a growth inhibition of -3%.
In the case of `Cc1ccc2ccc(O)cc2c1`, the growth inhibition is reported as -33%.
`O=C1C(=O)c2ccccc2C=C1[N+](=O)[O-]` gave a growth inhibition of 0%.
In the case of `COC(=O)c1ccc(NCC2=CC(=O)C=CC2=O)cc1O`, the growth inhibition is reported as 0%.
For `C(CCSC1=NCCN1)CSC1=NCCN1` (tested in a mixture with another compound), the growth inhibition was 77% (active).
`N#Cc1c(N)[nH]c2ccc(Sc3ccccc3)cc12` showed a growth inhibition of 19%.
Work on `CCNc1nnc(CSc2nc(-c3ccccc3)c(-c3ccccc3)[nH]2)s1` yielded a growth inhibition of -1%.
